# Hits are enriched below; roughly 4.4% of the tested compounds scored in any of these assays.
# tim23-1 inh: growth inhibitors of tim23-1 mutant yeast; S. cerevisiae tim23-1 growth, BacTiter-Glo luminescence, 24 h; inhibition, % at 20 µM; hit rate 1.3% among 330,000; AID 463212;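 active = growth inhibition of the mutant yeast at or above 50%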;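 also: temperature-sensitive mutant grown at 25 °C; plate controls were DMSO-treated mutant yeast for no effect and medium wells lacking yeast for full effect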
# SKKanGAS inh: inhibitors of SKKanGAS S. pyogenes growth in kanamycin (SK-promoter or general growth effect); BacTiter-Glo, 6 h; inhibition, % at 7.5 µM; hit rate 1.3% among 300,000;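 active = mean replicate score, as percent of positive control median, at least 50; inconclusive = mean below 50 but one replicate at or above 50; inactive = mean and every replicate below 50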;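 also: strain carries kanamycin resistance gene driven by streptokinase promoter and grows in 40 µg/ml kanamycin; loss of luminescence reflects streptokinase promoter inhibition or plain growth inhibition; 0% = median of DMSO wells and 100% = positive control at its reference dose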
# PfHsp90 set2: growth inhibition of yeast expressing Plasmodium Hsp90 | S. cerevisiae expressing PfHsp90, BacTiter-Glo ATP, 48 h; yeast lacking PDR1 and PDR3 efflux regulators | inhibition, % at 9.4 µM | hit rate 0.32% among 310,000;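 active = every replicate shows inhibition above about 80%, whatever the replicate mean, limit read from the data; inconclusive = mean inhibition reaches the set limit but some replicate falls short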;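 also: 0% = DMSO neutral controls and 100% = 20 µM radicicol positive controls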
# tim10-1 inh: inhibits growth of tim10-1 mutant yeast; S. cerevisiae tim10-1 ts strain growth, BacTiter-Glo, 24 h; inhibition, % at 20 µM; hit rate 2.2% among 330,000; AID 463190;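 active = inhibition of at least 40%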;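 also: mutant grown at 25 °C; 0% = DMSO wells with yeast and 100% = wells holding no yeast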
# TIM10 inh: inhibits growth of TIM10 yeast strain; S. cerevisiae TIM10 strain growth, BacTiter-Glo luminescence, 24 h; AID 463195; hit rate 1.4% among 330,000; inhibition, % at 10 µM;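 active = inhibition of 40% or more at the single tested concentration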;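 also: wild-type TIM10 isogenic control strain grown at permissive 25 °C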
# tim10-1 conf: tim10-1 yeast growth inhibition, confirmed. shares compounds with tim10-1 inh. S. cerevisiae tim10-1 ts strain growth, BacTiter-Glo, 24 h. inhibition, % at 20 µM. hit rate 56% among 7,400. AID 463213;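 active = inhibition of yeast growth at or above a set limit in either of two repeat tests at 20 µM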;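 also: tim10-1 mutant grown at permissive 25 °C to find synthetic lethal compounds; 0% = DMSO yeast wells and 100% = medium wells without yeast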
# TIM10 conf: confirmation of TIM10 yeast growth inhibitors; shares compounds with TIM10 inh; hit rate 63% among 4,600; S. cerevisiae tim10 strain growth, BacTiter-Glo luminescence, 24 h; AID 463215; inhibition, % at 10 µM;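 active = inhibition of yeast growth at or above a set limit in either of two replicates at 10 µM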;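 also: this counterscreen used the strain with wild-type TIM10; 0% = yeast with DMSO and 100% = medium wells lacking yeast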
# tim23-1 confirm: tim23-1 yeast growth inhibition, confirmed; shares compounds with tim23-1 inh; hit rate 83% among 4,400; S. cerevisiae tim23-1 growth, BacTiter-Glo luminescence, 24 h; inhibition, % at 20 µM; AID 463218;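 active = inhibition above about 39% in either of two replicate wells at 20 µM, limit read from the data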;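 also: temperature-sensitive tim23-1 mutant grown at 25 °C; 0% = DMSO wells with yeast and 100% = medium wells without yeast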
# Starred values were filed as active, the others as inactive; ? = inconclusive; . = not tested or not shown.
SMILES,tim23-1 inh,SKKanGAS inh,PfHsp90 set2,tim10-1 inh,TIM10 inh,tim10-1 conf,TIM10 conf,tim23-1 confirm
COc1ccc(-c2csc(NC(=O)c3ccc(C(C)(C)C)cc3)c2C(=O)O)cc1,85*,82*,.,84*,73*,83*,92*,90*
Cc1ccc(-c2csc(NC(=O)c3ccccc3F)c2C(=O)O)cc1,83*,8,31,79*,74*,79*,84*,88*
Cc1cccc(-c2noc(CNC(=O)c3ccc4c(c3)OCO4)n2)c1,10,-7,18,-41,6,.,.,.
CC(C)CCCN1C(N(C)C)=NC[C@@H]1Cc1ccccc1,-8,.,3,-18,-8,.,.,.
O=c1cnn(-c2ccccc2)c(-c2ccccc2)c1,65*,-9,-28,54*,76*,62*,64*,70*
Cc1ccc(C(=O)N2CCN(Cc3ccc4c(c3)OCO4)CC2)o1,18,-1,16,10,-13,.,.,.
COc1cccc(/C=N/Nc2ncnc3scc(-c4ccccc4)c23)c1O,59*,82*,100*,11,54*,.,67*,60*
O=C(CSc1nc2nn(-c3ccccc3)c(=O)c-2c2n1CCCCC2)Nc1ccc(OC(F)F)cc1,6,.,-7,4,2,.,.,.
CCCNC(=O)CNC(=O)c1ccc(C#N)cc1,23,.,-14,13,-2,.,.,.
CCc1[nH]nc2c1C(c1ccc(Br)s1)C(C#N)=C(N)O2 (stereo not drawn),82*,.,13,85*,75*,83*,-22,80*
COC(=O)c1ccc(-c2ncc[nH]2)cc1,1,3,-5,3,0,.,.,.
Cc1cc2c([nH]c3ccccc32)c2c1OC(C)(C)C=C2,56*,39,18,63*,23,49*,.,70*
COc1cccc(-c2coc3c(C)c4oc(=O)c(CC(=O)O)c(C)c4cc23)c1,12,17,-6,1,24,.,.,.
O=C1c2ccccc2NC(c2ccc(-c3ccc(Br)cc3)o2)N1O (stereo not drawn),62*,10,125*,46*,44*,28,52*,65*
O=S(=O)(NCc1ccccc1)c1ccc(-c2cnc(C3CC3)o2)cc1,30,-8,8,24,6,.,.,.
CCOC(=O)C(=Cc1ccc(-n2cncn2)cc1)C(=O)OCC,52*,-7,?,62*,67*,52*,47*,71*
Fc1cccc(Cn2cc(C(=S)N3CCCCC3)c3ccccc32)c1,36,11,-27,38,48*,.,30,.
COc1ccccc1C(=O)Nc1cccc2cccnc12,72*,-1,-5,48*,35,42*,.,72*
COc1ccccc1-[n+]1c(C)cc(/C=C2\Sc3ccccc3N2C)cc1C,70*,45,-26,57*,75*,77*,60*,72*
O=C(OCc1nnc(-c2ccccc2)o1)c1ccc([N+](=O)[O-])s1,56*,.,13,57*,79*,68*,86*,73*
Cc1ccc(S(=O)(=O)N/N=C2/CC(c3ccccc3)Oc3ccccc32)cc1[N+](=O)[O-] (stereo not drawn),14,25,-32,20,28,.,.,.
C=CC[C@@H]1C=C(C)C[C@H](C)C[C@H](OC)[C@H]2O[C@@](O)(C(=O)C(=O)N3CCCC[C@H]3C(=O)O[C@H](/C(C)=C/[C@@H]3CC[C@@H](O)[C@H](OC)C3)[C@H](C)[C@@H](O)CC1=O)[C@H](C)C[C@@H]2OC,68*,5,.,77*,73*,79*,74*,68*
O=C1c2c(O)ccc(O)c2C(=O)c2c(NCCNCCO)ccc(NCCNCCO)c21,-46,.,7,-31,-186,.,.,.
COc1ccc2cc3cc(C(=O)NCCN4CCc5ccccc5C4)oc3nc2c1,63*,5,-31,75*,86*,68*,-2,36
COc1ccc2c(c1)c1ccc3c(c1n2C)C(=O)C=CC3=O,68*,.,7,47*,55*,60*,93*,-19
SMILES,tim23-1 inh,SKKanGAS inh,PfHsp90 set2,tim10-1 inh,TIM10 inh,tim10-1 conf,TIM10 conf,tim23-1 confirm
C[C@H]1CN=C(N(C)C)N1CCC1CCCCC1,11,.,.,7,-2,.,.,.
CC1(c2ccc(NC(=O)c3ccccc3F)cc2)CC1(Cl)Cl (stereo not drawn),24,1,-21,14,4,.,.,.
CCOc1ccccc1C(=O)Nc1cc2c(cc1N1CCCC1)n(CC)c(=O)n2CC,57*,-7,-77,48*,10,5,.,51*
CCOC(=O)C1=C(SCC)c2cc3c(n2C1=O)CCCC3,59*,.,25,65*,59*,48*,-12,61*
COc1cc2cc(-c3ccc(O)cc3O)nc(C)c2cc1OC,51*,1,6,40*,46*,32*,43*,55*
O=C(Nc1ccc(Nc2ccccc2)cc1)c1ccc(Cl)c([N+](=O)[O-])c1,73*,6,8,46*,23,28,.,57*
CCOc1ccc(C(C)(C)C)cc1S(=O)(=O)N1CC(C)OC(C)C1 (stereo not drawn),55*,-4,-13,44*,32,28,.,42*
CCS(=O)(=O)c1ccc(N=Nc2ccc(O)c3ncccc23)c(OC)c1,32,19,59,39,5,.,.,.
CC(C)(C)c1ccc(/C=C(\C#N)C(=O)NC2CC2)cc1,85*,-4,.,51*,58*,78*,65*,51*
O=C(Nc1ccc(Cl)cc1)N(CCCN1CCOCC1)Cc1cccs1,7,-2,15,2,4,.,.,.
O=C1NC[C@H](c2ccccc2)N(CCc2cccc(F)c2)C1=O,11,3,-25,1,-5,.,.,.
O=C(Nc1nc2cc3c(cc2s1)OCCO3)c1ccco1,75*,62*,53,49*,43*,41*,41*,60*
Cn1nnnc1Sc1ncnc2scc(-c3ccc([N+](=O)[O-])cc3)c12,49,.,11,30,35,.,.,.
O=c1oc(Cl)c(Cl)c2ccccc12,64*,.,14,45*,10,7,.,88*
O=C(c1cccs1)N1CCN=C1SCc1cccnc1,13,-1,8,25,-8,.,.,.
Cn1c(COc2ccc([N+](=O)[O-])cc2)nnc1SCC(=O)NCC1CCCO1 (stereo not drawn),-3,3,-11,-6,-3,.,.,.
Cc1noc(C)c1C(=O)OCC(=O)/C=C1/N(C)c2ccccc2C1(C)C,.,.,-9,.,.,.,.,.
